Compound activity as filed in PubChem BioAssay.
PLK1 PBD inh: blocks phosphopeptide binding to human PLK1 polo-box domain. P53350. Plk1 PBD binding of FITC phosphopeptide, fluorescence polarization. Potency, µM, for inactives: max response, negative = inhibition, hits mostly inhibitors. hit rate 2.8% among 360,000. AID 720504; also: potency is read from the fitted curve at half-maximal effect; series mostly up to about 57 µM; % is scaled to controls: 0 for no effect and ±100 for the full control effect; nearly all actives have a fitted effect of over 65% in size
Target sequence (P53350 whole entry, looked up, the tested form may be a part): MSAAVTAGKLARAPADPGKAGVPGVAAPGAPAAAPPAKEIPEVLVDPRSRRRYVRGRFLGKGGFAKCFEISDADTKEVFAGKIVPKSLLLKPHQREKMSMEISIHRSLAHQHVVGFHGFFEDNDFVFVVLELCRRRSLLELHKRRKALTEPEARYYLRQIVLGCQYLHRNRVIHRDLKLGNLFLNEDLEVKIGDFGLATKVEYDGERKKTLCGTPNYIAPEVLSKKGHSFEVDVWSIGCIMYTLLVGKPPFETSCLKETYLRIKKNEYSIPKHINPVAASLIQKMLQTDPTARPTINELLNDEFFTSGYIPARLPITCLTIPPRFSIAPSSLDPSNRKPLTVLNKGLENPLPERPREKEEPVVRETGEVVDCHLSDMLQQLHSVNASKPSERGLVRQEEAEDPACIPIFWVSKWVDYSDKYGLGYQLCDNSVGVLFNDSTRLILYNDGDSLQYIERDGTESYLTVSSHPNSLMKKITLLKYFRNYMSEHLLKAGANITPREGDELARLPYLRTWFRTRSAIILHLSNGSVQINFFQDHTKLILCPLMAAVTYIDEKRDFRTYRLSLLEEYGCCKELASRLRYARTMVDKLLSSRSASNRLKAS
BAZ2B block: BAZ2B (human) inhibition; Q9UIF8; AlphaScreen BAZ2B-H3K14Ac peptide displacement; Potency, µM (doses to about 114 µM), without a hit: at the top dose activity change, negative = inhibition, usual class: inhibitors; hit rate 4.4% among 360,000; AID 504333; also: potency is read from the fitted curve at half-maximal effect; % is scaled to controls: 0 for no effect and ±100 for the full control effect; nearly all actives have a fitted effect of over 60% in size
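BAZ2B (50 nM) with biotin-H3(5-23)K14Ac peptide (50 nM) in PBS pH 7.4, 0.01% Tween-20, preformed 30 min, then compound 30 min at room temperature; top concentration 110uM. AlphaScreen streptavidin donor/nickel chelate acceptor beads (10 ug/mL final), 20 min dark, signal read.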
G9a block: blocks human histone lysine methyltransferase G9a; Q96KQ7; G9a H3K9 monomethylation, AlphaScreen, 2 h; Potency, µM (highest dose often 102 µM), for the others: top-dose activity, negative = inhibition, usual class: inhibitors; hit rate 8.8% among 350,000; AID 504332; also: potency is read from the fitted curve at half-maximal effect; % is scaled to controls: 0 for no effect and ±100 for the full control effect; nearly all actives have a fitted effect of over 75% in size
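Quantitative HTS format: methyltransferase activity on a biotin-tagged H3K9 peptide is measured by AlphaScreen, using a rabbit anti-monomethyl-H3K9 antibody with streptavidin donor and anti-IgG acceptor beads. Final levels are 20 nM enzyme, 500 nM peptide, 20 uM SAM; 2 h RT.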
ALOX12 inh: ALOX12 (human) lipoxygenase inhibition; hit rate 1.1% among 580,000; Potency, µM (titrated, usually from 108 µM), without a hit: at the top dose activity change, negative = inhibition, actives largely listed as inhibitors; P18054; AID 1671190; purified 12hLO, xylenol orange hydroperoxide absorbance; also: potency is read from the fitted curve at half-maximal effect; % is scaled to controls: 0 for no effect and ±100 for the full control effect
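Hydroperoxide product was detected by ferrous iron/xylenol orange as the 573 to 405 nm absorbance ratio. Arachidonic acid at 40 uM (final) was turned over for 30 min at room temperature by 150 nM human 12hLO, pH 7.0 Hepes buffer, after 15 min compound preincubation.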
HP1b binding inh: blocks HP1-beta chromodomain binding to methylated histone tails; hit rate 0.56% among 390,000; AID 540317; AlphaScreen HP1-beta / biotin-H3K9me3 peptide binding; Potency, µM (highest dose often 114 µM), for the others: at the top dose activity change, negative = inhibition, hits mostly inhibitors; also: potency is read from the fitted curve at half-maximal effect; nearly all actives have a fitted effect of over 70% in size
Target sequence (P83916 whole entry, looked up): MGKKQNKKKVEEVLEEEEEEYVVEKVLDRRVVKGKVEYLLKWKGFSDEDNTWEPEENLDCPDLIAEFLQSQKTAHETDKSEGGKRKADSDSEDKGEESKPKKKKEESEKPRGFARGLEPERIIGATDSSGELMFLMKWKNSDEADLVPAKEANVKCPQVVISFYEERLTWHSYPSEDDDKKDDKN
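Compound inhibition of the preformed complex between 50 nM HP1-beta and 50 nM biotinylated H3K9me3 peptide was read by AlphaScreen. Buffer was PBS pH 7.4 with 0.01% Tween-20. Incubations ran 30 min at room temperature, with 10 ug/mL donor/acceptor beads.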
JMJD2A Tudor: JMJD2A Tudor domain (human) inhibition; O75164; AlphaScreen JMJD2A-Tudor / H3K4me3 peptide binding; Potency, µM (series often up to 114 µM), for inactives: top-dose activity change, negative = inhibition, hits mostly inhibitors; hit rate 4.4% among 390,000; also: potency is read from the fitted curve at half-maximal effect; % is scaled to controls: 0 for no effect and ±100 for the full control effect; nearly all actives have a fitted effect of over 50% in size
JMJD2E inh-1: inhibitors of human JMJD2E demethylase, 8HQ series round 1; hit rate 89% among 130; JMJD2E demethylase, FDH-coupled NADH fluorescence; shares compounds with BAZ2B block; Potency, µM (highest dose often 57 µM), inactives show top-dose activity, negative = inhibition, actives largely listed as inhibitors
ME-1 prolif: reduces ME-1 leukemia cell proliferation | AID 504370 | Potency, µM (highest dose often 56.1 µM), inactives show at the top dose activity change, negative = inhibition, most hits filed as inhibitors | shares compounds with BAZ2B block | ME-1 cell proliferation, ATP luminescence, 48 h | hit rate 20% among 140
JMJD2E inh-2: JMJD2E (human) demethylase inhibition, confirmation | AID 2677 | hit rate 93% among 140 | Potency, µM (titrated, usually from 56.8 µM), for inactives: at the highest dose activity change, negative = inhibition, usual class: inhibitors | shares compounds with JMJD2A Tudor | Recombinant JMJD2E, FDH-coupled NADH fluorescence (FDH is formaldehyde dehydrogenase)
FDH inh: blocks Pseudomonas putida formaldehyde dehydrogenase, flagging JMJD2E artifacts | shares compounds with JMJD2A Tudor | FDH enzyme assay, NADH fluorescence kinetic | Potency, µM (series often up to 56.7 µM), without a hit: at the top dose activity, negative = inhibition, most hits filed as inhibitors | hit rate 10% among 140 | AID 2680
JMJD2E MALDI inh: blocks demethylation by human JMJD2E in a MALDI-TOF-MS assay; shares compounds with JMJD2A Tudor; hit rate 90% among 45; recombinant JMJD2E demethylation, MALDI-TOF-MS; Potency, µM, hits mostly inhibitors;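 active = compounds whose IC50 for blocking JMJD2E demethylation is below 100 µM; inconclusive = dose dependent effect but IC50 above 100 µM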
TbPYK inh: confirmation of Trypanosoma brucei pyruvate kinase inhibitors. recombinant TbPYK, Kinase-Glo ATP luminescence. shares compounds with PLK1 PBD inh. Potency, µM (series often up to 76.9 µM), without a hit: at the highest dose activity change, negative = inhibition, most hits filed as inhibitors. hit rate 67% among 890; also: potency is read from the fitted curve at half-maximal effect; % is scaled to controls: 0 for no effect and ±100 for the full control effect; nearly all actives have a fitted effect of over 70% in size
TbPYK ADP-Glo: TbPYK inhibition, orthogonal confirmation; Potency, µM (doses to about 76.9 µM), for the others: at the highest dose activity change, negative = inhibition, usual class: inhibitors; shares compounds with PLK1 PBD inh; recombinant TbPYK, ADP-Glo luminescence, 60 min; hit rate 62% among 890; also: potency is read from the fitted curve at half-maximal effect; % is scaled to controls: 0 for no effect and ±100 for the full control effect; nearly all actives have a fitted effect of over 75% in size
* marks the source's active call; other numbers are inactive results; ? = inconclusive; nt = not tested or not shown; [ ] = dose if it differs, or a comment. Shown are actives, neighbours in structure and some others; about 9% of the full set was active somewhere. Unless noted, calls follow the shape of the dose curve; as a rule, active = well fitted curve in the direction sought with a large enough effect; inconclusive = small, poorly fitted or top-dose-only effect, or another doubt; inactive = no such curve, though single readings can be large; an effect the other way counts as inactive or inconclusive.

SMILES | PLK1 PBD inh | BAZ2B block | G9a block | ALOX12 inh | HP1b binding inh | JMJD2A Tudor | JMJD2E inh-1 | JMJD2E inh-2 | FDH inh | JMJD2E MALDI inh | others
O=S(=O)(Nc1ccccc1F)c1ccc(O)c2ncccc12 | nt | nt | nt | nt | nt | nt | 28.9µM* | 12.9µM* | -36.4% | nt
COc1cc(OC)cc(-c2c(Sc3ccccc3)c3cc(-c4cnc(OC)nc4)ccc3n2C)c1 | -10.7% | nt | nt | 3.2% | nt | nt | nt | nt | nt | nt
CN1CCN(C2CCN(Cc3ccc(O)c4ncccc34)CC2)CC1 | nt | 8.91µM* | -43.2%[2.33 µM] | ? | -6.1% | 44.7µM* | 3.16µM* | 3.16µM* | -9.1% | nt
OCc1cn(Cc2ccc(O)c3ncccc23)cn1 | nt | 1µM* | -21.2%[12.7 µM] | nt | nt | nt | 11.2µM* | 11.2µM* | -9.1% | nt
COc1ccccc1OCCC(=O)Nc1ccc2c(c1)OCO2 | -8.5% | nt | nt | -0.5% | 22.8% | -15.2% | nt | nt | nt | nt
Oc1ccc(CCc2c(F)cccc2F)c2cccnc12 | nt | nt | nt | nt | nt | -18.4% | 8.13µM* | 12.9µM* | 0.0% | 39.4*
O=S(=O)(/C=C/c1ccccc1)Nc1cccc(S(=O)(=O)NC2=NCCC2)c1 | -4.3% | -15.4% | -6.4% | 23.9% | 47.2% | -14.3%[11.4 µM] | nt | nt | nt | nt
C=CC[n+]1c(C)csc1Nc1ccc(C(=O)O)cc1 | -12.9% | ? | ? | -17.0% | 45.5% | -14.1% | nt | nt | nt | nt
Oc1ccc(CNc2ccc(F)cc2Cl)c2cccnc12 | nt | nt | nt | nt | nt | 56.2µM* | 5.76µM* | 1.12µM* | -18.2% | 16.1*
Oc1ccc(/C=C/c2ccccc2)c2cccnc12 | nt | nt | nt | nt | nt | ? | 10µM* | 4.08µM* | -27.3% | 24.3*
O=S(=O)(c1ccc2nc(-c3ccco3)c(-c3ccco3)nc2c1)N1CCOCC1 | ? | 50.1µM* | 2µM* | 14.1µM* | -15.8% | 79.4µM* | nt | nt | nt | nt | ME-1 prolif=-11.0%[25.6 µM];TbPYK inh=20µM*;TbPYK ADP-Glo=25.1µM*
CN1CCN(Cc2cc(COCc3ccccc3)c3cccnc3c2O)CC1 | -9.5% | 10µM* | ? | 0.0% | 4.4% | 17.8µM* | 6.31µM* | 6.31µM* | -27.3% | nt
CC1CCN(C(=O)CN(Cc2ccc(F)cc2)S(C)(=O)=O)CC1 | -22.9% | -2.0% | -5.0% | 0.0% | 33.3% | -13.7% | nt | nt | nt | nt
O=S(=O)(Nc1ccccc1)c1ccc(O)c2ncccc12 | nt | nt | nt | nt | nt | nt | 9.13µM* | 9.13µM* | -27.3% | nt
COc1ccc(S(=O)(=O)N2CCN(CCOc3ccc(Br)cc3)CC2)cc1OC | 6.1% | -33.2% | ? | 49.9% | 5.9% | -28.7% | nt | nt | nt | nt
O=S(=O)(c1ccc(O)c2ncccc12)N1CCCCC1 | nt | nt | nt | nt | nt | nt | 18.2µM* | 18.2µM* | -36.4% | nt
O=C(O)c1ccc(Cl)c(S(=O)(=O)NC(Cc2c[nH]c3ccccc23)C(=O)O)c1 (stereo not drawn) | -16.4% | -15.3% | ? | ? | 5.9% | -33.8% | nt | nt | nt | nt
Cc1ccc(C)c(OCC(=O)NCC(C)(C)N2CCOCC2)c1 | -1.6% | 10.6% | 4.3%[59 µM] | 132.8% | 10.0% | -19.8% | nt | nt | nt | nt
CC(C)(C)Nc1nc(Cl)nc(N(C#N)CN2C(=O)c3ccccc3S2(=O)=O)n1 | -28.3% | -8.7% | -9.3% | ? | -22.3% | -16.5%[11.4 µM] | nt | nt | nt | nt
O=S(=O)(NCc1ccccc1)c1ccc(O)c2ncccc12 | nt | nt | nt | nt | nt | nt | 32.4µM* | 22.9µM* | -36.4% | nt
Oc1ccc(CNc2cccc(F)c2)c2cccnc12 | nt | nt | nt | nt | nt | 56.2µM* | 1.12µM* | 1.12µM* | -9.1% | 14.5*
Oc1ccc(CNc2ccccc2Br)c2cccnc12 | nt | nt | nt | nt | nt | 50.1µM* | 3.55µM* | 3.55µM* | -9.1% | 24.1*
COc1cccc(N2CC(NC(=O)c3ccc(S(=O)(=O)N4CCCCC4)cc3)CC2=O)c1 (stereo not drawn) | nt | 2.9% | -12.4%[59 µM] | -29.8% | 28.2% | -17.5% | nt | nt | nt | nt
Oc1ccc(CNCc2ccccc2F)c2cccnc12 | nt | nt | nt | nt | nt | 25.1µM* | 6.46µM* | ? | -18.2% | 21.2*
O=C(c1cnn(C(=O)COc2ccccc2F)c1)c1cc(F)ccc1O | ? | ? | -8.4% | ? | 39.9% | -28.7% | nt | nt | nt | nt
CCn1c(C)cc(/C=C2/SC(=O)N(C(C)C(=O)OC)C2=O)c1C (stereo not drawn) | -4.1% | ? | ? | ? | -8.0% | ? | nt | nt | nt | nt
Oc1ccc(/C=C/c2ccccc2F)c2cccnc12 | nt | nt | nt | nt | nt | ? | 11.2µM* | 5.76µM* | -18.2% | 37.4*
